# Assay outcomes deposited in PubChem BioAssay by National Center for Advancing Translational Sciences (NCATS).
# Rab9 prom act – activates the Rab9 promoter; 2.8% of 320,000 active; Potency, µM (titrated, usually from 9.22 µM), inactives show top-dose activation, negative = inhibition, usual class: activators; Huh7 Rab9 promoter-luciferase reporter, luminescence, 24 h; note: % of control where 0% means no effect; nearly all actives have a fitted effect of over 60% in size
#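 Quantitative HTS format; Huh7 Rab9-luciferase reporter cells (1500/well) receive compound 2 h post-plating, incubate 24 h at 37 °C, then get luciferase reagent for 10 min before luminescence reading.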
# FLuc modulator – firefly luciferase modulation, counter-screen for miR-21 project. P08659. purified FLuc, Km substrates, luminescence inhibition. Potency, µM (doses to about 57.5 µM), without a hit: top-dose activity change, negative = inhibition, most hits filed as inhibitors. 6.9% of 360,000 active;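 note: plate controls were vehicle for no effect and reference inhibitor for full effect; nearly all actives have a fitted effect of over 55% in size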
# Target sequence (P08659 whole entry, looked up): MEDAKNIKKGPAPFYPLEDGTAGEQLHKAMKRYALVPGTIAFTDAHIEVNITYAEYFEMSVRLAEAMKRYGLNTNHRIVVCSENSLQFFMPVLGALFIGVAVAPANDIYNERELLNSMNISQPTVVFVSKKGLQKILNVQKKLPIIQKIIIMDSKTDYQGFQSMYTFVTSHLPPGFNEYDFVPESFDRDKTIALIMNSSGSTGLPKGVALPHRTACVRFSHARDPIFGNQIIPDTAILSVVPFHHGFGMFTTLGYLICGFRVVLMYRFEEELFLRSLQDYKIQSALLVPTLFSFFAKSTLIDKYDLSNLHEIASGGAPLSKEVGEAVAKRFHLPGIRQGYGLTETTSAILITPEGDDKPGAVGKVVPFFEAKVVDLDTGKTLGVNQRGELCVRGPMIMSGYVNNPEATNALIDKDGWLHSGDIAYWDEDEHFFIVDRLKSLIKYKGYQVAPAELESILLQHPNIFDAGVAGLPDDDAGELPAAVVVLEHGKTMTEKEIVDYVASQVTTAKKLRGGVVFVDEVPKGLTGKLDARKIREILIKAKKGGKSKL
#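 Purified P. pyralis luciferase, 10 nM final, with Km-level 10 uM D-luciferin and 10 uM ATP in 50 mM Tris acetate pH 7.5, 10 mM Mg acetate, 0.01% Tween-20, 0.05% BSA; 6-point qHTS titration about 60 µM downward; luminescence read.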
# ELG1 genotox – genotoxicity induction in ELG1-luciferase HEK293T cells. HEK293T ELG1-luciferase reporter, luminescence, 16 h. Potency, µM (top dose mostly 46 µM), for the others: top-dose activity change, positive = activation, usual class: activators. 1.3% of 330,000 active; note: % of control where 0% means no effect; nearly all actives have a fitted effect of over 60% in size
#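 ELG1-luciferase HEK293T cells, 2,000/well; compound pinned in; 16 hr, 37 °C, 5% CO2; ONE-Glo, 30 min RT; luminescence on CCD imager.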
# NPC1 promoter act – activators of NPC1 promoter; Huh7 NPC1 promoter luciferase reporter, 24 h; Potency, µM (titrated, usually from 9.22 µM), without a hit: at the highest dose activation, hits mostly activators; 2.4% of 320,000 active; note: % of control where 0% means no effect; nearly all actives have a fitted effect of over 60% in size
#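 NPC1 promoter–luciferase Huh7 cells; 24 h compound; luminescence.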
# SMN2 splice enh – SMN2 splice variant enhancement; HEK293 SMN2-luciferase splicing reporter, luminescence, 30-36 h; Potency, µM (titrated, usually from 46.1 µM), for the others: at the highest dose activity change, positive = activation, usual class: activators; 2.8% of 210,000 active; AID 1458; note: % of control where 0% means no effect; nearly all actives have a fitted effect of over 55% in size
#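 HEK293 cells carry an SMN2 minigene-luciferase reporter in which exon 7 inclusion puts luciferase in frame. Cells were seeded at 2000 cells/well, attached for 10-12 hours, then exposed to compounds for 30-36 hours at 37C before ONE-Glo luminescence.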
# * marks the source's active call; other numbers are inactive results; ? = inconclusive; · = no result shown; [ ] = dose if it differs, or a comment. The list is not random: actives were taken first. Their share in the collection is about 7.4%. Calls come from the whole dose curve; as a rule, active = well fitted curve in the direction sought with a large enough effect; inconclusive = small, poorly fitted or top-dose-only effect, or another doubt; inactive = no such curve, though single readings can be large; an effect the other way counts as inactive or inconclusive. Potency is the fitted concentration of half-maximal effect.
SMILES,Rab9 prom act,FLuc modulator,ELG1 genotox,NPC1 promoter act,SMN2 splice enh
O=C(COC(=O)c1ccccc1[N+](=O)[O-])c1ccc2c(c1)OCO2,0.32µM*,0.019µM*,?,0.32µM*,·
Cc1ccccc1NC(=O)Cn1nnc(-c2ccc(N3CCOCC3)cc2)n1,25%,?,19%,-3%,23%
COCc1cc(=O)n2[nH]c(-c3ccco3)cc2n1,0%,-14%,3%,-6%,·
COC(=O)c1ccc(-c2noc(CN(Cc3ccncc3)CC3CCCO3)n2)cc1 (stereo not drawn),-29%,4%,-7%,-28%,·
CN1CCN(C(=O)CCN2C(=O)S/C(=C/c3ccc(Cl)cc3)C2=O)CC1,2%,?,0%,6%,-1%
Cc1ccnc(NC(=O)CNC(=O)c2ccc(Br)o2)c1,-7%,?,16µM*,6%,·
Cc1ccc2nc(-c3c[nH]c4ccccc34)c(Nc3ccc(F)cc3)n2c1,·,6%,·,·,14µM*
COc1cc(C2c3c(oc4ccccc4c3=O)C(=O)N2c2ccccn2)cc(OC)c1OC (stereo not drawn),·,-4%,·,·,3%
O=C(Nc1ccc(CN2CCCCC2)cc1)c1sc2ccccc2c1Cl,15%,13µM*,13%,25%,·
COC(=O)c1cc(OC)c(OC)cc1NC(=O)c1ccc2c(c1)CCN2S(=O)(=O)c1ccccc1,·,-1%,·,·,0%
CC(=O)N1CCCc2cc(S(=O)(=O)N(C)CC(=O)Nc3ccc(Cl)cc3C)ccc21,·,-11%,·,·,·
Cc1cc(Br)ccc1NC(=O)C1CCN(S(=O)(=O)c2cccc3nsnc23)CC1,·,-8%,·,·,6%
COc1cccc(-c2cc(C(=O)NC3CCCC3)no2)c1,0.63µM*,4.3µM*,1.8µM*,1.4µM*,11µM*
Clc1ccc(-c2cc3ncc4c(n3n2)-c2ccccc2OC4)cc1,·,-8%,·,·,-3%
COc1ccc(C2=C/C(=C\c3ccc(OC(C)=O)cc3)C(=O)O2)cc1,-4%,-9%,6%,1%,13%
CC(=O)Nc1cccc(Oc2ccc([N+](=O)[O-])cc2Cl)c1,17%,24µM*,14%,0%,9%
O=C(CCc1nc2cccnc2n1Cc1cccs1)Nc1cccc(C(F)(F)F)c1,·,3%,·,·,-22%
CC(=O)c1ccc(NC(=O)Nc2ccc3c(c2)N(C)C(=O)CS3)cc1,16%,24µM*,-13%,0%,-20%
O=C(Nc1ccc(NC(=O)c2ccccn2)cc1)C(=O)Nc1ccc2c(c1)OCCO2,15%,0%,10%,11%,?
O=C(NN=C1CCCCCC1)C(=O)Nc1cccc(Br)c1,23%,6µM*,17%,18%,-2%[1.84 µM]
O=C(NCCCn1ccnc1)c1cn(-c2ccccc2)nc1-c1ccccc1,·,12µM*,·,·,6%
COc1ccccc1/C=C/C(=O)NCCC1=CCCCC1,3.2µM*,11µM*,?,4µM*,11µM*
Fc1ccc(OCc2nc3ccccc3s2)cc1,3.2µM*,2.4µM*,2.3µM*,1.4µM*,11µM*
CCc1ccccc1NC(=O)c1ccc2c(c1)N(Cc1cc(C)ccc1C)C(=O)c1ccccc1S2(=O)=O,·,-2%,·,·,-2%
O=C(Nc1ccc2c(c1)CCC2)Nc1ccccc1F,0.63µM*,0.67µM*,0.41µM*,0.45µM*,·
SMILES,Rab9 prom act,FLuc modulator,ELG1 genotox,NPC1 promoter act,SMN2 splice enh
O=C1OC(c2ccc3c(c2)OCO3)N(C(=O)c2ccc(Cl)c(Cl)c2)c2ccccc21 (stereo not drawn),3.2µM*,-1%,?,?,13µM*
CCOC(=O)c1ccc(NC2SC(=O)N(Cc3cccc(C(=O)O)c3)C2=O)cc1 (stereo not drawn),·,24µM*,·,·,?
COc1cc(Cl)ccc1OCc1cc(C(=O)N2CCCCCCC2)no1,11%,?,3%,3%,·
O=C(N/N=C/c1ccc([N+](=O)[O-])o1)c1sc2ccccc2c1Cl,0%,3%,-9%,-7%,·
Clc1ccc(-c2nc3nc4ccccc4nc3n2Cc2ccco2)cc1,4%,?,23µM*,0%,18µM*
COc1cccc(NC(=O)CSc2nc(C)c(Cc3ccccc3)c(=O)[nH]2)c1,·,?,·,·,-4%
c1ccc(-c2nc(NCC3CCCO3)c3oc4ccccc4c3n2)cc1 (stereo not drawn),-12%,15µM*,-8%,1%,-16%
COc1ccc(/C=N/NC(=O)CCC(=O)Nc2ccccc2)cc1OC,-7%,-18%,0%,1%,10%
CC(C(Sc1ccccc1N)c1ccccc1)[N+](=O)[O-] (stereo not drawn),-3%,9.5µM*,?,-14%,·
COc1cccc(NS(=O)(=O)c2ccc(OC)c(OC)c2)c1,-1%,6%,-1%,3%,-24%
O=C1OC(=O)c2ccccc21,·,·,·,·,-1%
O=C(Nc1ccccc1F)c1ccc2c(Cl)c3c(nc2c1)CCC3,·,0.15µM*,·,·,?
COc1ccc(CNC(=O)C(C)n2c(=O)cc(C)c3c(C)nn(-c4ccccc4)c32)cc1 (stereo not drawn),·,-1%,·,·,·
O=C1c2ccccc2C(=O)N1CCCc1c[nH]c2ccccc12,18%,-18%,-2%,3%,0%
CC1CCCN(Cc2c(O)ccc3c(=O)c(Oc4ccccc4Cl)c(C(F)(F)F)oc23)C1 (stereo not drawn),·,9%,·,·,3%
Cc1nc2nc(SCC(=O)Nc3cccc(Cl)c3)nn2c(C)c1Cc1ccccc1,·,0%,·,·,·
CCCCNC(=O)COC(=O)c1c2c(nc3ccccc13)/C(=C/c1cccs1)CC2,-30%,7.6µM*,-12%,-32%,11µM*
COc1cc2nc(Nc3ccc(C)c(C)c3)nc(N)c2cc1OC,-12%,?,13%,0%,-8%
CCOC(=O)CCCn1ncn2c(cc3occc32)c1=O,26%,?,21µM*,18%,-2%
CC(=O)Nc1nnc(SCc2ccc(C(=O)Nc3ccccc3F)cc2)s1,14%,4%,9%,-5%,-17%
CC(C)(C)C(=O)c1cnc(Nc2ccccc2Cl)s1,·,2.4µM*,·,·,13µM*
COC(=O)c1ccccc1NC(=O)c1ccc(-c2nc(COc3ccccc3)c(C)o2)cc1,·,-5%,·,·,·
Cn1cccc1/C=C1\CCC/C(=C\c2cccn2C)C1=O,0.89µM*,6µM*,1.8µM*,1.3µM*,?
Cc1ccc(-c2n[nH]c(Cc3ccccc3)n2)cc1,2.5µM*,19µM*,?,2.8µM*,·
O=c1oc(/C=C/c2ccco2)nc2sc3c(c12)CCC3,16%,0.95µM*,0%,18%,15%
SMILES,Rab9 prom act,FLuc modulator,ELG1 genotox,NPC1 promoter act,SMN2 splice enh
CC1=NN(c2ccccc2)C(=O)/C1=C/c1cn(C)c2ccccc12,14%,6µM*,-2%,2%,·
CCC(=O)OCN1C(=O)C=CC1=O,·,·,·,·,-9%[9.22 µM]
Oc1[nH]c2ccccc2c1N=Nc1cccc(Cl)c1,?,5.4µM*,?,30%,·
COCCCNC(=O)CCc1c(C)nc2nc(-c3cc(OC)cc(OC)c3)nn2c1C,·,-5%,·,·,-3%
N#C/C(=C\Nc1ccccc1O)c1nc2ccccc2o1,0%,19µM*,-6%,-4%,-10%[1.84 µM]
CCOC(=O)c1c(C)[nH]c(C(=O)NNC(=O)c2ccc(Br)cc2)c1C,30%,?,7%,16%,·
